Measured values: PubChem BioAssay
Unmarked numbers belong to inactive results. For some assays here: Results with a measured potency or affinity are listed apart. Active and inactive are the calls of the source. Unless noted, no rule for the calls is given here.

Columns and labels:
[1] = antimalarial activity against Dd2 strain (AID 2302;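 active = growth inhibition above 50% at the single 2 µM test dose, taken to imply half-maximal potency below 2 µM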;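 also: 0% = DMSO untreated growth and 100% = chloroquine plus artemisinin killed control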); conditions: P. falciparum Dd2 in RBCs, LDH growth readout, 72 h; at 2 µM; active compounds read high
[2] = human hepatoma cell viability loss – ATP luminescence, cytotoxicity control for P. falciparum antimalarial project, primary screen (AID 2303;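 active = inhibition above 50%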;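 also: 0% = DMSO wells and 100% = digitonin-killed cells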); conditions: HepG2 viability, 24-48 h, at 10 µM, active compounds read high
[3] = molecular target: L-lactate dehydrogenase (Plasmodium falciparum (isolate CDC / Honduras)) (UniProt Q27743); test: PfLDH activity inhibition – cell lysate, 3D7 strain, counter-screen for P. falciparum growth inhibition project (AID 2304);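 also: 0% = vehicle and 100% = reference inhibitor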; conditions: P. falciparum 3D7 crude extract, LDH APAD/NBT absorbance; at 2 µM; active compounds read high
Sequence of L-lactate dehydrogenase (Plasmodium falciparum (isolate CDC / Honduras)) (Q27743 whole entry, looked up): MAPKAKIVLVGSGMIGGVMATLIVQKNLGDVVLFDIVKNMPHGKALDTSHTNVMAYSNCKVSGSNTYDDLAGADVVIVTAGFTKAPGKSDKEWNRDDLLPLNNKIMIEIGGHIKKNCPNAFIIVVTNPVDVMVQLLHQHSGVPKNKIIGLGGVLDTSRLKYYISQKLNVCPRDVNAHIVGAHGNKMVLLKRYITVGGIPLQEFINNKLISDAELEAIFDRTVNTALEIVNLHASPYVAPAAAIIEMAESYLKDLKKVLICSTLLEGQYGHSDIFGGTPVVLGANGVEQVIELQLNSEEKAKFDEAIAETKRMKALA

[4] = inhibition of 3D7 malaria parasite growth – strain 3D7 (AID 2306);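 also: 0% = DMSO wells and 100% = chloroquine plus artemisinin control wells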; conditions: P. falciparum 3D7 erythrocytic growth, LDH absorbance, 72 h; at 2 µM; active compounds read high
[5] = molecular target: Calcium-dependent protein kinase 1 (Plasmodium falciparum (isolate 3D7)) (UniProt P62344); test: PfCDPK1 kinase inhibitors, biochemical, TCAMS library (AID 1159585; cut-off not given, nearly all actives have IC50 up to about 0.98 µM;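 also: inhibitors leave more ATP so luminescence rises with inhibition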); conditions: recombinant PfCDPK1, Kinase-Glo ATP depletion luminescence
Sequence of Calcium-dependent protein kinase 1 (Plasmodium falciparum (isolate 3D7)) (P62344 whole entry, looked up): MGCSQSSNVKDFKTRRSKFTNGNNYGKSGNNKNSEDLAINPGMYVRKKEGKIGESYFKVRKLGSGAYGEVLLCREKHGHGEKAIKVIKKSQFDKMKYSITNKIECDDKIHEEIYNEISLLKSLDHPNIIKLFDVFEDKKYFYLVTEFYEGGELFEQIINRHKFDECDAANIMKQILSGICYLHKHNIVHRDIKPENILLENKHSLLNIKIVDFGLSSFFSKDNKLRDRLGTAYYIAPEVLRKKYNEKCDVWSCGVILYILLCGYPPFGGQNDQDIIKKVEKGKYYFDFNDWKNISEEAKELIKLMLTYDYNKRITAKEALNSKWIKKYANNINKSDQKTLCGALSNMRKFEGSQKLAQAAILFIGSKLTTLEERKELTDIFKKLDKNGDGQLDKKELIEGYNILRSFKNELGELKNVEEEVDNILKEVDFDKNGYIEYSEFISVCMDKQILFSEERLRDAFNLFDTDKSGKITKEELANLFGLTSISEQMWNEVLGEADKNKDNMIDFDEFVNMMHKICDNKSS

[6] = molecular target: Plasmodium falciparum protein kinase 6 (PK6, PF3D7_1337100) (UniProt Q8IDW1); test: PfPK6 kinase inhibitors, biochemical, TCAMS library (AID 1159586); conditions: recombinant PfPK6, Kinase-Glo ATP depletion luminescence
Sequence of Plasmodium falciparum protein kinase 6 (PK6, PF3D7_1337100) (Q8IDW1 1-305): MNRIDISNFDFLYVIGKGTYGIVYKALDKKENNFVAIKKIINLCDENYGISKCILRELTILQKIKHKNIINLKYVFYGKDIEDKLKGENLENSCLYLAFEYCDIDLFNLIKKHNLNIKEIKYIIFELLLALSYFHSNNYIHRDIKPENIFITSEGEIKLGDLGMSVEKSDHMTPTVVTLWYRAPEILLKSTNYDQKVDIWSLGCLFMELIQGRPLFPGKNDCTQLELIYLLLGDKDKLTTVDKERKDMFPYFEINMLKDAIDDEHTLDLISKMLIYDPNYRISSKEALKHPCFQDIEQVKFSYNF

[7] = molecular target: Protein kinase 7 (PK7), Plasmodium falciparum 3D7 (PF3D7_0213400) (UniProt Q7YTF7); test: inhibition of Plasmodium PK7 catalytic activity – biochemical, TCAMS antimalarial set, Kinase-Glo luminescence (AID 1159587); conditions: recombinant PfPK7, Kinase-Glo ATP depletion luminescence
Sequence of Protein kinase 7 (PK7), Plasmodium falciparum 3D7 (PF3D7_0213400) (Q7YTF7 1-343): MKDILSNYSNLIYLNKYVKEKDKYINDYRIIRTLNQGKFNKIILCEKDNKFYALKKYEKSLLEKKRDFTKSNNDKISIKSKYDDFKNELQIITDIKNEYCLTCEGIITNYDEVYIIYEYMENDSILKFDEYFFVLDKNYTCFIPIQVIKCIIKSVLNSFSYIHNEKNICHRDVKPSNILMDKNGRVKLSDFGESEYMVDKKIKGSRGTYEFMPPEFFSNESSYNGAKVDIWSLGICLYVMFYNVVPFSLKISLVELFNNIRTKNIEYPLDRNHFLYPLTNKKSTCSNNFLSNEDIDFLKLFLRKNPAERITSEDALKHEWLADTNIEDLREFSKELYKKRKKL

[8] = molecular target: Calcium-dependent protein kinase 4 (Plasmodium falciparum (isolate 3D7)) (UniProt Q8IBS5); test: PfCDPK4 kinase inhibitors, biochemical, TCAMS library (AID 1159588; cut-off not given, nearly all actives have IC50 up to about 0.91 µM); conditions: recombinant PfCDPK4, Kinase-Glo ATP depletion luminescence
Sequence of Calcium-dependent protein kinase 4 (Plasmodium falciparum (isolate 3D7)) (Q8IBS5 whole entry, looked up): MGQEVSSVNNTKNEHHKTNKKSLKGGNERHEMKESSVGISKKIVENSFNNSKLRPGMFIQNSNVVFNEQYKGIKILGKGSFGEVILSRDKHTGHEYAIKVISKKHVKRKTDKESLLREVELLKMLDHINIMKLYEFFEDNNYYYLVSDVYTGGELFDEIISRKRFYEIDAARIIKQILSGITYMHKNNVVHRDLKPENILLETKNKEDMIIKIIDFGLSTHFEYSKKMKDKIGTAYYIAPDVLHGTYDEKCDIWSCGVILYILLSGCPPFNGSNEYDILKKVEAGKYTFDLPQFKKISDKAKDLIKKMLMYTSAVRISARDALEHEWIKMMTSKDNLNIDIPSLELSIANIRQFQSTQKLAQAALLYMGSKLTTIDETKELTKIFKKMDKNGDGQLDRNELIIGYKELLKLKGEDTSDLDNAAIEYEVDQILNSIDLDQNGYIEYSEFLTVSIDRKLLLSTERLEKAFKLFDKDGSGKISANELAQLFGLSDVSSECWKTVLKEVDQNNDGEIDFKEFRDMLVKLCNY

Structure (SMILES)	growth inhibition [1]	inhibition [2]	inhibition [3] [%]	growth inhibition [4]	outcome [5]	outcome [6]	outcome [7]	outcome [8]
N/C(=N/C(=NCCCCCCN=C(/N=C(/N)Nc1ccc(Cl)cc1)N1CCCCC1)N1CCCCC1)Nc1ccc(Cl)cc1	98% (active)	-7%	0	100% (active)	inactive	inactive	inactive	inactive
Cc1noc(C)c1-c1cccc(CNCc2ccc(-c3cccc(-c4nc5ccccc5[nH]4)c3)cc2)c1	57% (active)	50% (active)	-1	100% (active)	inactive	inactive	inactive	inactive
NCCCNc1ccc(-c2ccc(NC(=O)Nc3cc(C(F)(F)F)ccc3F)cc2)cn1	66% (active)	-3%	3	100% (active)	inactive	inactive	inactive	inactive
CCN1CCN(c2cc(C)c3cc(NC(=O)c4cccc(Cl)c4)ccc3n2)CC1	58% (active)	4%	-4	100% (active)	inactive	inactive	inactive	inactive
COCCn1c(Sc2ncnc3sccc23)nc2ccccc21	72% (active)	-8%	-6	95% (active)	inactive	inactive	inactive	inactive
Cc1cc(N2CCCC2)nc(Nc2ccc(NC(=O)COc3ccccc3)cc2)n1	86% (active)	43%	4	101% (active)	inactive	inactive	inactive	inactive
COc1cccc2cc(C(=O)N[C@@H](CC(C)C)C(=O)N[C@H](/C=N/N(C)C(=O)OC(C)(C)C)CC(=O)OC(C)(C)C)oc12	67% (active)	5%	-8	87% (active)	inactive	inactive	inactive	inactive
Cn1cccc1C(=O)NCC(CCNc1cc(=O)c2ccccc2[nH]1)NCc1cc(Br)cc(Br)c1 (stereo not given)	52% (active)	-3%	-2	92% (active)	inactive	inactive	inactive	inactive
CC(C)(C)C(=O)Oc1ccc(CC2NCCc3cc(OC(=O)C(C)(C)C)c(OC(=O)C(C)(C)C)cc32)cc1OC(=O)C(C)(C)C (stereo not given)	96% (active)	3%	5	97% (active)	inactive	inactive	inactive	inactive
Cc1cc(-c2ccc3c(c2)CCN(CCC2CCC(NC(=O)/C=C/c4ccc(F)cc4)CC2)CC3)on1 (stereo not given)	47%	29%	-4	98% (active)	inactive	inactive	inactive	inactive
Cc1cc(N[C@@H](CC(C)C)C(=O)Nc2ccccc2)nc(NCCc2ccc(F)cc2)n1	94% (active)	8%	4	101% (active)	inactive	inactive	inactive	inactive
CCOC(=O)c1cn(CC)c2cc(O[C@@H]3CCN(C(=O)OC(C)(C)C)C3)ccc2c1=O	94% (active)	13%	-8	97% (active)	inactive	inactive	inactive	inactive
Cn1cnc(CCNC(=O)c2ccc(-c3cccc(-c4nc5ccc(C(F)(F)F)cc5[nH]4)c3)cc2)c1	93% (active)	25%	3	101% (active)	inactive	inactive	inactive	inactive
COc1cccc(C2(c3cccc(OC)c3)N=C(N)N(CCCc3ccccc3)C2=O)c1	93% (active)	3%	4	98% (active)	inactive	inactive	inactive	inactive
O=C(Nc1ccc2nc(-c3ccccc3)[nH]c2c1)c1cc(-c2ccc3c(c2)OCCO3)n[nH]1	75% (active)	58% (active)	-2	100% (active)	inactive	inactive	inactive	inactive
Cc1nc(N)nc(N)c1OCCCOc1cccc(Cl)c1Cl	95% (active)	59% (active)	-2	93% (active)	inactive	inactive	inactive	inactive
O=C(NCCCCN1CC=C(c2ccc3c(c2OCC2CC2)CCCC3)CC1)c1ccc(-c2ccc(C(F)(F)F)cc2)cc1	60% (active)	25%	-10	93% (active)	inactive	inactive	inactive	inactive
CN(C)C(CNc1ncnc2cc(Cl)ccc12)Cc1ccccc1 (stereo not given)	88% (active)	13%	-4	96% (active)	inactive	inactive	inactive	inactive
Cc1cccc2[nH]c(-c3cccc(-c4cccc(CN5CCN(c6ccc(C#N)cn6)CC5)c4)c3)nc12	34%	11%	-5	94% (active)	inactive	inactive	inactive	inactive
Cc1ccccc1C1CCN(C2CCC(NC(=O)/C=C/c3ccc(C(F)(F)F)cc3F)CC2)CC1 (stereo not given)	58% (active)	72% (active)	-2	99% (active)	inactive	inactive	inactive	inactive

Structure (SMILES)	growth inhibition [1]	inhibition [2]	inhibition [3] [%]	growth inhibition [4]	outcome [5]	outcome [6]	outcome [7]	outcome [8]
O=[N+]([O-])c1cccc(CNCC2CCC(CNCc3cccc([N+](=O)[O-])c3)CC2)c1 (stereo not given)	76% (active)	39%	-1	100% (active)	inactive	inactive	inactive	inactive
Cc1cc(N[C@@H](Cc2ccccc2)C(=O)NCc2cccc(F)c2)nc(NCC2CCCCC2)n1	42%	43%	-2	101% (active)	inactive	inactive	inactive	inactive
COc1ccc(NC(=O)Nc2ccc(-c3ccncc3)c(C(F)(F)F)c2)cc1N1CCN(C)CC1	62% (active)	5%	2	101% (active)	inactive	inactive	inactive	inactive
O=C(Nc1cccc(CN2CCCN(Cc3ncc[nH]3)CC2)c1)c1ccc(-c2ccccc2)cc1	56% (active)	23%	-5	101% (active)	inactive	inactive	inactive	inactive
NC(=O)c1cnc2cc(-c3ccncc3)cc(Nc3ccc(NC(=O)C4CCCCC4)cc3)c2c1	99% (active)	58% (active)	0	98% (active)	inactive	inactive	inactive	inactive
OC(CNC1CCCCC1)Cn1c2ccc(Br)cc2c2cc(Br)ccc21 (stereo not given)	100% (active)	10%	3	98% (active)	inactive	inactive	inactive	inactive
CS(=O)(=O)c1ccc(CNCc2ccc(-c3ccc(-c4nc5ccc(F)cc5[nH]4)s3)cc2)cc1	97% (active)	22%	0	102% (active)	inactive	inactive	inactive	inactive
Cc1cc(C2CCN(CCCCNC(=O)c3ccc(-c4ccc(C(F)(F)F)cc4)cc3)CC2)c(C)cc1OCC#N	58% (active)	40%	3	100% (active)	inactive	inactive	inactive	inactive
Cc1cccc2[nH]c(-c3ccc(-c4ccc(CN5CCN(c6ccncc6)CC5)cc4)cc3)nc12	100% (active)	98% (active)	3	102% (active)	inactive	inactive	inactive	inactive
CC(C)NC(=O)c1cccc(-c2ccc(OCCN3CCCC3c3cc4ccccc4[nH]3)cc2)c1 (stereo not given)	34%	25%	-2	100% (active)	inactive	inactive	inactive	inactive
Cc1cnc(NC(=O)c2cn(-c3ccccc3)nc2-c2cccs2)s1	1%	-5%	-1	91% (active)	inactive	inactive	inactive	inactive
O=C(C=Cc1ccc(Cl)c(Cl)c1)NCCCCCN1CCCC(CCCNC(=O)[C@@H]2C[C@H]2c2ccccc2)C1 (stereo not given in full)	5%	48%	-1	85% (active)	inactive	inactive	inactive	inactive
CC(C)OC(=O)c1cccnc1SCC(=O)Nc1ccc(C(F)(F)F)cc1Cl	88% (active)	3%	-3	97% (active)	inactive	inactive	inactive	inactive
CC(C)Oc1ccc(C=CC(=O)Nc2noc3ccccc23)cc1	95% (active)	2%	4	96% (active)	inactive	inactive	inactive	inactive
O[C@@H](c1cccc2ccccc12)[C@@H]1CN(CCc2ccccc2)CC[C@@]1(O)c1ccccc1	101% (active)	-2%	-2	99% (active)	inactive	inactive	inactive	inactive
Cc1nc(-c2ccncc2)sc1C(=O)Nc1ccc(Cl)cc1C(=O)Nc1ccc(Cl)cc1	47%	2%	-3	98% (active)	inactive	inactive	inactive	inactive
O=C(/C=C/c1ccc(Cl)c(Cl)c1)NCCCCCN1CCC(NC(=O)NCCc2ccccc2)CC1	7%	23%	2	100% (active)	inactive	inactive	inactive	inactive
CCCCCC(=O)N1CCOC(CCN2CCC(c3ccccc3)CC2)(c2ccc(Cl)c(Cl)c2)C1 (stereo not given)	51% (active)	17%	1	89% (active)	inactive	inactive	inactive	inactive
O=C(/C=C/c1ccc(Cl)c(Cl)c1)NCCCCCN1CCC(NC(=O)Nc2cc(F)cc(F)c2)CC1	6%	80% (active)	-3	101% (active)	inactive	inactive	inactive	inactive
C=Cc1cc(NC(=O)N2CCc3cc(OC)c(C(F)(F)F)cc32)cc(-c2cccnc2)c1	20%	7%	-2	92% (active)	inactive	inactive	inactive	inactive
